Data published in PubChem BioAssay (NCATS).
Results filed as inconclusive are left out. Calls of active or inactive are those of the source. Calls follow the shape of the dose curve; as a rule, active = well fitted inhibition curve with a large enough effect; inconclusive = small, poorly fitted or top-dose-only effect; inactive = flat fitted curve, though single readings scatter.

Columns and labels:
Assay in all cases: qHTS profiling for inhibitors of Plasmodium falciparum proliferation (AID 504749); also: nearly all actives have a fitted effect of over 60% in size
Conditions in all cases: P. falciparum in erythrocytes, SYBR Green DNA, 72 h; series mostly up to 28.7 µM
[1] = system: CP237
Method in brief: (§1)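 P. falciparum-infected erythrocytes (0.3% parasitemia, 2.5% hematocrit final) were exposed to compounds for 72 h at 37 C in 5% CO2, then lysed with SYBR Green buffer overnight at room temperature; parasite DNA fluorescence was normalized to artemisinin and DMSO controls.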

[2] = system: CP238
Method in brief: as §1

[3] = system: CP247
Method in brief: as §1

[4] = system: CP250
Method in brief: as §1

[5] = system: CP252
Method in brief: as §1

[6] = system: CP256
Method in brief: as §1

[7] = system: CP260
Method in brief: as §1

[8] = system: CP262
Method in brief: as §1

[9] = system: CP265
Method in brief: as §1

[10] = system: CP266
Method in brief: as §1

Measured: outcome

CCOC(=O)C(CCc1ccccc1)NC(C)C(=O)N1Cc2ccccc2CC1C(=O)O (stereo not given)
inactive: all assays above

CCc1cccc2c3c([nH]c12)[C@@](CC)(CC(=O)O)OCC3
inactive: all assays above
